Hit rate of the full screen: of about 370,000 compounds, about 3,000 (0.81%) were called active. Shown is part of a subset that was picked to be rich in actives. A number with no mark means an inactive call.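 Rule for the calls: active = activity above about 14% (limit read from the data; passing the limit was not always enough); inactive = the rest.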
What follows are compounds tested against Nuclear receptor subfamily 1 group D member 1 (Homo sapiens) (UniProt P20393) (assay: modulators of Rev-erb alpha DNA binding, primary screen, biochemical, FITC-DNA, fluorescence polarization, uHTS (AID 1259318;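 note: 0% = DMSO wells with 35 nM protein and 100% = DMSO wells with 750 nM protein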)). Details: Rev-erbα–FITC-DNA binding, 90 min, at 10 µM, active compounds read high.
Nuclear receptor subfamily 1 group D member 1 (Homo sapiens), sequence (P20393 whole entry, looked up): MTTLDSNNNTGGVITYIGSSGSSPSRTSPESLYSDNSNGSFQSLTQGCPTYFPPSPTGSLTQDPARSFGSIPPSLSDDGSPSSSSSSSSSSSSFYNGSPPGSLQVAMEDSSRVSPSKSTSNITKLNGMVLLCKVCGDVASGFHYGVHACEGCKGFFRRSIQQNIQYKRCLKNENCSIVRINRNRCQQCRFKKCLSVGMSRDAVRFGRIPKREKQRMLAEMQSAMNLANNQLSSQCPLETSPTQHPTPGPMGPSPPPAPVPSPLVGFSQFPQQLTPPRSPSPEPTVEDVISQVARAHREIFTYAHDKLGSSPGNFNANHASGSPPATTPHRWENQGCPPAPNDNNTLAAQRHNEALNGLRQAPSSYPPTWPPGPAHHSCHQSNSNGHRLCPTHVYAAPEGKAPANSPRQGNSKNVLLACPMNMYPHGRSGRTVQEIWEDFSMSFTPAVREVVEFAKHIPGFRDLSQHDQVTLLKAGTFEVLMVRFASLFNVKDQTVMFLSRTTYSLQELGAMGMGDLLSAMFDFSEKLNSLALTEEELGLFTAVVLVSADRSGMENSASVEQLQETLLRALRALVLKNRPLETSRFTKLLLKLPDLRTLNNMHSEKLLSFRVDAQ

Row | Compound | activity
1 | CC(O)COc1ccccc1 (centres undefined) | -2.15%
2 | CC(=O)c1c(C)[nH]c(C(=O)OCC(=O)NCCC(C)C)c1C | 4.11%
3 | CCc1ccc(Nc2ncc3c(n2)CC(c2ccco2)CC3=O)cc1 (centres undefined) | 2.68%
4 | O=C(Nc1cccnc1)c1noc2c1CCCCC2 | 0.99%
5 | CN(CC1CCCN(CCc2cccc(C(F)(F)F)c2)C1)C(=O)c1ccc2nc[nH]c2c1 (centres undefined) | 4.2%
6 | O=S1(=O)c2ccc(N3CCN(Cc4ccccc4F)CC3)cc2Oc2ccccc2CN1Cc1cn(Cc2ccc(Cl)cc2)nn1 | -0.02%
7 | O=C(CNC(=O)C12CC3CC(CC(C3)C1)C2)OCC(=O)N1CCCCC1 | -3.15%
8 | COc1ccc(CNC(=O)c2nnn(CC(=O)Nc3cc(C)cc(C)c3)c2N)cc1 | 33.3% (active)
9 | CC(=O)NCc1ccc(S(=O)(=O)NC2CCN(Cc3ccccc3)CC2)cc1 | -1.17%
10 | COc1ccc(CCNc2nc3ccc(C)cc3n3cnnc23)cc1OC | 41.9% (active)
11 | O=C(COc1ccccc1O)NC1CCCC1 | 2.25%
12 | CCCCCCCCCOC1OC(CO)C(O)C(O)C1NC(C)=O (centres undefined) | 1.37%
13 | N#C/C(C(=O)N1CCOCC1)=C1/SC(Cc2ccc(F)cc2)C(=O)N1c1ccccc1 (centres undefined) | 5.35%
14 | Cc1ccc(NS(=O)(=O)c2ccc3c(c2)NC(=O)CO3)cc1 | 1.74%
15 | COc1ccc(S(=O)(=O)N2CCOCC2)cc1C(=O)NC1CCCCC1 | -1.23%
16 | Fc1ccc(CNc2nc3ccccc3n3nnnc23)cc1 | 40.6% (active)
17 | O=C(N/N=C/c1ccc(OCC2COCCO2)cc1)c1ccc(Br)cc1 (centres undefined) | -0.42%
18 | COC(=O)[C@@]12C[C@@H](CC(=O)NCCCCc3ccccc3)C(=O)N(CCc3ccc(OC)c(OC)c3)C1=CCC(C)(C)C2 | 0.11%
19 | COc1ccc(C)cc1Nc1nc(C)nc2c1oc1ccccc12 | 53.9% (active)
20 | C[C@@H]1CN([C@@H](C)CO)C(=O)c2cccc(NC(=O)Nc3cccc4ccccc34)c2O[C@H]1CN(C)S(=O)(=O)c1ccccc1F | -2.31%
21 | Cc1ccc(C(=O)Oc2coc(CSc3nnc(NC(=O)c4cccs4)s3)cc2=O)cc1C | 12.7%
22 | CCOC(=O)CSc1nc2ccc(C)cc2n2cnnc12 | 1.03%
23 | CN1CCc2nc(SC(C(=O)O)c3ccccc3)c(C#N)c(-c3cccs3)c2C1 (centres undefined) | -2.52%
24 | CC(C)(C)NC(=O)C(c1cccnc1)N(C(=O)c1cnco1)c1ccc(C(C)(C)C)cc1 (centres undefined) | 0.3%

Row | Compound | activity
25 | CC(=O)c1cc2c(cc1NC(=O)Cn1nc(-c3ccc(F)cc3)ccc1=O)OCO2 | 1.35%
26 | Cc1sc2nc(-c3ccccc3F)oc(=O)c2c1C | 1.33%
27 | CCN1C(=O)/C(=C\N2CCN(c3cccc(Cl)c3)CC2)SC1=S | 877% (active)
28 | CCOC(=O)C1CCN(C(=O)C(C)(C)NC(=O)Nc2ccccc2Cl)CC1 | -6.49%
29 | C#CCN(N(C)c1ncc(C(F)(F)F)cc1Cl)S(=O)(=O)c1ccc2ccccc2c1 | 7.14%
30 | CCOc1ccc(-n2c(SCC(=O)Nc3cc(C)c(NC(=O)c4ccccc4)cc3OC)nnc2-c2cccc(Cl)c2)cc1 | -3.54%
31 | CCCCCCSc1ccc(-c2nc3ccc(Cl)cn3c2NCc2ccccc2)cc1 | 24% (active)
32 | CSc1ncnc2c1ncn2CC(=O)C1CCC2C3CCC4=CC(=O)CCC4(C)C3CCC12C (centres undefined) | -3.58%
33 | COC(=O)/C(=C1\Oc2ccc(C(C)(C)C)cc2S1)C(F)(F)F | 2.88%
34 | CCn1c(SCC(=O)Nc2cccc(F)c2)nnc1-c1cc2cc(Br)ccc2o1 | 56.3% (active)
35 | Cc1nc(N2CCC(C)CC2)c2c(C)c(C(=O)Nc3cc(F)ccc3C)sc2n1 | 15.7%
36 | CCC(=O)Nc1ccc2c(c1)C(=O)N(C)[C@H]1CC[C@H](CC(=O)NCCOC)O[C@@H]1CO2 | 9.28%
37 | CC(NCc1ccco1)C(=O)N1CCCCC1 (centres undefined) | -4.97%
38 | COC(=O)[C@]1(C)N[C@H](CN(C)C(=O)c2ccc(C(C)(C)C)cc2)[C@@H]2C(=O)N(C)C(=O)[C@@H]21 | -0.45%
39 | Cc1nc2nc(SCC(=O)Nc3cccc(F)c3)[nH]c2cc1Br | 43.6% (active)
40 | Cc1ccc(NC(=S)NNC(=O)CSc2nnc(SCc3ccccc3Cl)s2)cc1 | 3.4%
41 | Cc1c(-c2ccccc2)nc(N)c(C#N)c1-c1cccs1 | 29.3% (active)
42 | CCOC(=O)CNc1nc2ccccc2n2c(C)nnc12 | 2.94%
43 | Cc1nc(SCC(=O)Nc2cc(C)on2)c2c3c(sc2n1)CCCC3 | 27% (active)
44 | CN(C)S(=O)(=O)c1ccc(N2CCCC2)c(C(=O)Nc2ccc(Br)cc2F)c1 | 23.1% (active)
45 | Cc1cc(=O)oc(C)c1C(=O)N1CCCCC1 | 20.1% (active)
46 | Cc1cccc(NC(=O)c2cc(S(=O)(=O)N3CCC4(CC3)OCCO4)ccc2F)c1 | -2.46%
47 | COc1ccc(-c2cc(-c3nnc(SCC(=O)Nc4cccc5ccccc45)n3N)[nH]n2)cc1 | -0.24%
48 | COc1ccc(CSc2nnc(-c3cccc(C)c3)n2C)cc1 | 9.69%

Row | Compound | activity
49 | COC(=O)c1cc(S(=O)(=O)N2CCN(c3cc(C)ccc3C)CC2)c[nH]1 | 11.2%
50 | Cc1sc2ncnc(N3CCC(C(=O)Nc4ccc(F)cc4Cl)CC3)c2c1C | 8.75%
51 | CCOC(=O)c1sc(NC(=O)CCN2CCOCC2)c(C(=O)OCC)c1C | 30.6% (active)
52 | CCCN1C(=O)C(NC(C)=O)c2cc(OC)ccc21 (centres undefined) | 1.76%
53 | Cc1c(C=O)c2ccccn2c1C(=O)c1ccncc1 | -1.4%
54 | COc1ccc(C(=O)N2CCCN(C)CC2)c(OC)c1 | 1.46%
55 | CC12CCC(=O)C=C1CCC1C2[C@@H](O)CC2(C)C1CC[C@]2(O)C(=O)COP(=O)(O)O (some centres undefined) | 1.93%
56 | COc1ccc2sc(-c3ccccc3OC)c(-c3ccc(OCCN4CCCC4)cc3)c2c1 | 2.94%
57 | CC(C)CC(=O)N1CCN(Cc2ccccc2Br)CC1 | 1.77%
58 | COc1cc(C(=O)OCc2cc(=O)n3ccsc3n2)ccc1OC(C)C | -8.61%
59 | CCN(CC)c1ccc(/C=N/NC(=O)CNC(=O)c2cccs2)cc1 | 0.7%
60 | CN(CC(=O)NCCc1ccc(F)cc1)CC(=O)Nc1ccc(F)c(F)c1F | -0.12%
61 | O=C1Nc2ccccc2C1=NN=Cc1ccco1 | -0.74%
62 | COc1cc(/C=C/C(=O)n2cnc3ccccc32)cc(OC)c1OC | 11.5%
63 | CCCn1c(SCC(=O)c2ccc3c(c2)OCCO3)nnc1C(C)C | -3.34%
64 | COCc1c(C(=O)N/N=C/C2CC=CCC2)nnn1-c1nonc1N (centres undefined) | -3.01%
65 | Cc1nn2cc(-c3ccc(Cl)cc3)cnc2c1Br | 5.5%
66 | CCOC(=O)CNC(=O)CSc1ccc2nnc(-c3cccnc3)n2n1 | 3.05%
67 | CCCn1c(SCC(=O)Nc2cccc(C(=O)OCC)c2)nnc1-c1ccoc1C | -3.66%
68 | Cc1ccn2c(=O)nc(SCC(=O)NCc3ccc4c(c3)OCO4)nc2c1 | -6.16%
69 | Cc1cc(C(C)(C)C)n2nc(C)c(-c3ccccc3)c2n1 | 31.7% (active)
70 | O=C(COC(=O)Cn1cnc2ccccc21)Nc1cccc2c1C(=O)c1ccccc1C2=O | -19.3%
71 | FC(F)(F)c1cccc(Cn2ccc3ccc(-c4ccc5ccn(Cc6ccccc6)c5c4)cc32)c1 | -9.95%
72 | CC(C)(C)CC(C)(C)NCC(O)COCCOc1ccc(Br)cc1 (centres undefined) | -2.77%

Row | Compound | activity
73 | O=C1CC(c2cccc(F)c2)C2=C(CCCC2=O)N1 (centres undefined) | 1.68%
74 | CCC(=O)O[C@]1(C(=O)CCl)[C@@H](C)CC2C3CCC4=CC(=O)C=C[C@]4(C)[C@@]3(F)[C@@H](O)C[C@@]21C (some centres undefined) | 0.94%
75 | CC(=O)c1ccc(N2CCN(S(=O)(=O)c3ccc4c(c3)CC(=O)N4C)CC2)cc1 | 1.85%
76 | CN(Cc1nc(-c2cnccn2)no1)Cc1n[nH]c2c1CCCCC2 | -2.14%
77 | CCc1c(C)nc2c(-c3ccccc3)c(C)nn2c1Nc1ccc(NC(C)=O)cc1 | -3.83%
78 | CCCCCCCCCc1ccc(OCCOCCOCCOCCOCCOCCOCCOCCOCCO)cc1 | 2.2%
79 | Cc1nonc1OCCn1nnnc1N | 0.14%
80 | COc1cc(Cl)c(C)cc1NC(=O)COC(=O)c1cc(SC)ccc1Cl | 35.7% (active)
81 | Cn1c(=NC(=O)c2ccc3c(c2)OCCO3)sc2cc(S(C)(=O)=O)ccc21 | 22.9% (active)
82 | CC(C)N(C(=O)Cn1c(SCC(=O)N2CCN(c3ccccc3)CC2)nc2ccccc21)C(C)C | 1.23%
83 | c1ccc(CSc2ncnc3c2sc2nc(N4CCOCC4)c4c(c23)CCCC4)cc1 | 158% (active)
84 | Cc1ccc(S(=O)(=O)c2nnn3c2nc(N2CCN(c4ccccn4)CC2)c2ccccc23)cc1 | 87.8% (active)
85 | C/C(Cn1nnc2ccccc21)=N\OC(=O)c1cc(F)c(F)cc1Cl | 2.02%
86 | COc1cccc(N2CCN(CC(=O)Nc3ccnn3C3CCCC3)CC2)c1 | 5.07%
87 | CCc1ccc(-c2cc3c(=O)n(CC(=O)NCCCN4CCN(Cc5ccccc5)CC4)nc(C)n3n2)cc1 | 2.85%
88 | CCCCN(CCCC)CCNC(=O)CN1C(=O)COc2ccc(S(=O)(=O)N3CCOCC3)cc21 | 2.87%
89 | O=C(CSc1nnc(-c2cccc(Cl)c2)n1Cc1ccco1)Nc1ccc(OCc2ccccc2)cc1 | 4.77%
90 | Cc1[nH]c2ccccc2c1C(=O)c1cc([C@H](NC(=O)OC(C)(C)C)C(C)C)sc1N | 8.9%
91 | COc1ccc(CCNC(=O)CSc2nc(-c3ccc(OC)c(OC)c3)ccc2C#N)cc1 | 56% (active)
92 | Cn1c(-c2sccc2OCc2cccc(C(F)(F)F)c2)n[nH]c1=S | -0.5%
93 | COc1ccc(N(C(=O)c2snc(C(N)=O)c2N)C(C(=O)NC2CCCC2)c2ccco2)cc1OC (centres undefined) | 4.63%
94 | COc1ccc(CNC(=O)c2cc(=O)c3c(C)cc(C)cc3o2)cc1 | -1.71%

Source: PubChem BioAssay AID1259318 (Sanford-Burnham Center for Chemical Genomics, 2017)
